eIF4H inh – inhibitors of RNA binding by human eIF4H; 0.94% of 290,000 active; eIF4H fluorescence polarization binding assay; AID 2012; inhibition, % at 35 µM; Q15056;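 also: calls also rest on retests at 20 µM and on dose response follow-up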
eIF4E 4G PPI – blocks eIF4E binding to eIF4G; TR-FRET eIF4E-eIF4GI(517-606) binding, 2 h; inhibition, % at 21.7 µM; 0.37% of 220,000 active;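 active = inhibition above about 30%, limit read from the data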
PABP1 MLLE inh – blocks PAM2 peptide binding to the PABP1 MLLE domain | GST-MLLE / FITC-PAM2 fluorescence polarization | 0.36% of 360,000 active | inhibition, % at 20 µM | P11940; in the data active = inhibition above about 35%, passing the limit was not always enough
PABP FP inh – PABP-poly(A) binding inhibition. P11940. 1% of 290,000 active. calls only at 35 µM. PABP-poly(A) RNA binding, fluorescence polarization;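 also: calls also rest on retests at 20 µM and on dose response follow-up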
14-3-3 Bad inh – disrupts binding of bovine 14-3-3 zeta to phospho-Bad peptide; P63103; TR-FRET 14-3-3zeta/Dy647-pBad peptide displacement, 1 h; inhibition, % at 21.7 µM; 0.71% of 220,000 active;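 active = inhibition above about 70%, limit read from the data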
Target sequence (P63103 whole entry, looked up): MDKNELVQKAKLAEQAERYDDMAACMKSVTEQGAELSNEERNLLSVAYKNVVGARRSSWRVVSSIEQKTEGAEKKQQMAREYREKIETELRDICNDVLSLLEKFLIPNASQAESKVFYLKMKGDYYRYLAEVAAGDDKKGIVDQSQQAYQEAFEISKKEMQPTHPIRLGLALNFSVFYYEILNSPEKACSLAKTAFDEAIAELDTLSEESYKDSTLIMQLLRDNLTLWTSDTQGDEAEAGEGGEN
Large screens that a line does not name were inactive; ! = not active in a repeat; [ ] = remark or other dose. Shown are actives, neighbours in structure and some others; about 1.9% of the full set was active somewhere. Unless noted, no rule for the calls is given here.

CCOC(=O)c1c(C)[nH]c(C(=O)N/N=C/c2cc([N+](=O)[O-])ccc2O)c1C	none (no result: eIF4E 4G PPI, 14-3-3 Bad inh)
CCN(CC)C(=O)Cn1ncc2c1-c1ccccc1OC2	eIF4H inh 62.9
CCOC(=O)c1sc(=S)n(-c2ccc3c(c2)OCO3)c1N	PABP1 MLLE inh 40
CCc1cccc(CC)c1NC(=O)COC(=O)c1cccc(-c2ccc(OC(C)=O)cc2)c1	eIF4H inh active
COc1ccc(CCN2CCCC(CN(C)C(=O)c3ccoc3)C2)cc1 (centres undefined)	none (no result: eIF4E 4G PPI, 14-3-3 Bad inh)
CCCNC(=S)NC1CCCC1	none
Cc1ccc(S(=O)(=O)Nc2cc(=O)[nH]c(SCC(=O)Nc3cccc(C)c3)n2)cc1	none
Cc1cc(C=O)c(C)n1-c1cc(C(=O)O)cc(C(=O)O)c1	none
COc1ccc(CN2CCOCCOCCOCC2)cc1	none
O=Cc1c(Cl)[nH]c(=O)n1-c1ccccc1	PABP FP inh active
COc1cc(CN2CC(=O)N(c3cc(Cl)ccc3C)C2=S)cc(OC)c1OC	none (no result: eIF4E 4G PPI, 14-3-3 Bad inh)
O=C1Nc2ccccc2N2CCCC12 (centres undefined)	none (no result: PABP1 MLLE inh)
COc1ccc(NC(=O)N2C[C@H]3CON(C)[C@H]3C[C@H]2c2ccc(N3CCCCC3)cc2)cc1	none (no result: eIF4H inh, eIF4E 4G PPI, PABP FP inh, 14-3-3 Bad inh)
C=CCOc1ccccc1CN1CCCCCC1	none (no result: eIF4E 4G PPI, 14-3-3 Bad inh)
CCOc1ccc(-c2ncncc2-c2ccc(OC)c(OC)c2)c(O)c1	none (no result: eIF4E 4G PPI, 14-3-3 Bad inh)
CC1=Nc2ccc(C)cc2/C1=C/c1c(N)n2oc(C)cc2nc1=O	eIF4H inh inconclusive, PABP FP inh active!
O=C(O)c1ccc(CN2C(=O)c3cccc4c([N+](=O)[O-])ccc(c34)C2=O)cc1	eIF4H inh 81, PABP1 MLLE inh 51, PABP FP inh active (no result: eIF4E 4G PPI, 14-3-3 Bad inh)
CC(=O)Nc1ccc(S(=O)(=O)Nc2ccccc2C(=O)NCc2cccnc2)cc1	none (no result: eIF4E 4G PPI, 14-3-3 Bad inh)
CCOc1ccc(/C=C2/Sc3ccc(C(=O)N4CCOCC4)cc3N(C)C2=O)cc1OC	none (no result: eIF4E 4G PPI, 14-3-3 Bad inh)
O=S(=O)(Nc1ncnc2scc(-c3ccc(F)cc3)c12)c1cc(F)ccc1F	none
CN1CCN(c2nnc(-c3ccc(F)cc3)c3ccccc23)CC1	none (no result: eIF4E 4G PPI, 14-3-3 Bad inh)
O=C(O)c1ccccc1SC1CC(=O)N(c2cccc3ccccc23)C1=O (centres undefined)	PABP1 MLLE inh 39.5
COc1ccc(OCC(=O)N2CCN(C(=O)c3ccc(F)cc3)CC2)cc1	none (no result: eIF4E 4G PPI, 14-3-3 Bad inh)
C=C(C)C(=O)Nc1cccc(C2=NOC3(C2)C[C@@H](C(N)=O)N(C(=O)C2(C)CC2)C3)c1 (some centres undefined)	eIF4H inh 100, PABP FP inh active
O=C(Nc1cc(Cl)cc(Cl)c1)C(NCCO)c1ccccc1 (centres undefined)	14-3-3 Bad inh 80
O=C(O)CCCN1C(=O)/C(=C\c2ccc(-c3nc4ccccc4s3)o2)SC1=S	eIF4H inh 96, PABP FP inh active, 14-3-3 Bad inh 81
CC1CCCN(c2nc3ccccc3nc2C(C#N)S(=O)(=O)c2ccccc2)C1 (centres undefined)	eIF4H inh inconclusive, PABP FP inh inconclusive
NC(=O)CSc1nc2scc(-c3ccco3)c2c(=O)n1-c1ccccc1	eIF4H inh 67, PABP FP inh active
CCN(CCN(C)C)C(=O)Cn1ncc2c1-c1cc(C)ccc1OC2	none
O=C1CCCC2=C1Sc1ccccc1N2	PABP1 MLLE inh 43
Nc1c(C(=O)c2ccc(Cl)cc2)oc2ccccc12	eIF4H inh active, PABP FP inh active
Cc1cc(C(=O)OCC(=O)NCc2ccc(Cl)cc2Cl)c(C)o1	none (no result: eIF4H inh, eIF4E 4G PPI, PABP FP inh, 14-3-3 Bad inh)
Cc1cc(C)c2nc(-c3ccccn3)cc(C(=O)NCc3cc(C)n(C)n3)c2c1	none
O=[N+]([O-])c1cccc(C(=Nc2cccc(Cl)c2)NO)c1	eIF4H inh 70.3, PABP FP inh active
Cc1ccc(CN2CCN(/N=C/c3ccc(C(=O)O)cc3)CC2)cc1	eIF4H inh 85.0
Cc1cccc(NC(=O)CSc2ccc(-c3ccco3)nn2)c1C	eIF4H inh 78, PABP FP inh active
CC(C)NC(=O)CCCC(=O)NC(C)C	eIF4H inh 2.2, PABP FP inh active
N#Cc1c2c(c(NCCCN3CCOCC3)n3c1nc1ccccc13)CCC2	eIF4H inh 93.1, PABP FP inh active
O=C1C(=Cc2cccn2-c2ccc(O)cc2)C(=O)c2ccccc21	eIF4H inh inconclusive, PABP FP inh inconclusive, 14-3-3 Bad inh 84[fluorescence artefact?]
Cc1cc(=O)[nH]c(SCC(=O)NCc2ccco2)n1	none
O=c1cc(-c2ccc([N+](=O)[O-])cc2)nc2cc(-c3ccc(Cl)cc3)[nH]n12	14-3-3 Bad inh 89[fluorescence artefact?] (no result: PABP1 MLLE inh)
CC(C)C(=O)Nc1ncc(C(F)(F)F)cc1Cl	none
COc1ccc(CCNC(=O)c2cc(-c3ccccc3)c(N3CCOCC3)s2)c(OC)c1OC	none (no result: eIF4E 4G PPI, 14-3-3 Bad inh)
COC(=O)c1ccc(NC(C)=O)cc1O	none (no result: PABP1 MLLE inh)
CNC(=O)c1nnn(Cc2ccccc2)c1NC(=O)C(F)(F)F	14-3-3 Bad inh 77
Cc1cc(=O)c(C(=O)O)c(C)n1-c1ccccc1	none (no result: eIF4H inh, eIF4E 4G PPI, PABP FP inh, 14-3-3 Bad inh)
C=C(C)C(=O)Nc1cccc(C2=NOC3(C2)C[C@H](C(N)=O)N(C(=O)COc2ccc(Cl)cc2)C3)c1 (some centres undefined)	eIF4H inh 86, PABP FP inh active
O=C(O)c1ccccc1N/N=C\c1ccnc2ccccc12	14-3-3 Bad inh 78
COC(=O)CCCCCCCCCC[N+]1(C)CCCCC1	none
O=c1cc(CN2CCN(Cc3ccc(F)cc3)C(CCO)C2)[nH]c2ccccc12 (centres undefined)	none (no result: eIF4E 4G PPI, 14-3-3 Bad inh)
Cc1ccc(-c2cc(-c3ccc(F)cc3)nc(N)c2C#N)o1	none
O=C(CSC1=NCCS1)Nc1nc2ccccc2s1	PABP1 MLLE inh 42
Cc1c(Cl)c(C(=O)N2CCCCCC2)nn1C	none (no result: eIF4E 4G PPI, 14-3-3 Bad inh)
O=C(NCCc1ccco1)C(=O)NCC1OCCCN1S(=O)(=O)c1ccccc1 (centres undefined)	none (no result: eIF4E 4G PPI, 14-3-3 Bad inh)
CN(C(=O)COC(=O)c1ccc2c(c1)NC(=O)CS2)C1CCS(=O)(=O)C1 (centres undefined)	none
CCCCN(C(=O)Cc1cccs1)c1nnc(-c2cccnc2)s1	14-3-3 Bad inh 70.7
COc1cc2c3c(n(C)c(=O)c2cc1OC)-c1cc2c(cc1C3=O)OCO2	none (no result: eIF4H inh, eIF4E 4G PPI, PABP FP inh, 14-3-3 Bad inh)
CCOc1cc(CN2CCSCC2)ccc1O	14-3-3 Bad inh 74
CCOC(=O)/C(=C/c1ccco1)NC(=O)c1ccc(Br)o1	none
